# HepG2 viability: counter-screen for TGF-b inhibitors: cytotoxicity in HepG2 cells; HepG2 CAGA-GFP viability, ATP luminescence, 18 h; Potency, µM (highest dose often 46.1 µM), for the others: top-dose activity change, negative = cytotoxicity, most hits filed as cytotoxic; 410,000 tested, 0.76% active; also: potency is read from the fitted curve at half-maximal effect
#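 CellTiter-Glo luminescence gave cytotoxicity after 18 hours at 37 degrees C. The cells were HepG2 CAGA-GFP in 1% FBS DMEM, stimulated with 500 pg/mL TGF-beta after compound addition. %Activity was normalised to no-cell wells (complete cell-killing) and DMSO (no toxicity), and curves were fitted and classified.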
# TDP1 cell CPT: growth inhibition of DT40 Tdp1-/-;hTDP1 cells with camptothecin (screen for TDP1 inhibitors). chicken DT40 Tdp1-/-;hTDP1 cells + 20 nM CPT, ATP luminescence, 48 h. Potency, µM (series often up to 46.2 µM), for the others: top-dose activity change, negative = growth inhibition, hits mostly inhibitors. 420,000 tested, 12% active. AID 686979; also: potency is read from the fitted curve at half-maximal effect; % is scaled to controls: 0 for no effect and ±100 for the full control effect; nearly all actives have a fitted effect of over 55% in size
#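 Chicken DT40 Tdp1-/- cells complemented with human TDP1, 400 cells/well, exposed to compounds plus 20 nM camptothecin for at least 48 h at 37 C; viability read as ATP content by CellTiter-Glo luminescence.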
# IL1B secr inh: inhibitors of inflammasome signaling (IL-1 beta secretion); THP-1 LPS/ATP IL-1B secretion, AlphaLISA, 16 h; hits give low values; activity change, % at 57.5 µM; 360,000 tested, 4.7% active; in the data active = activity change below about -50%; inconclusive = mostly about -30% to -49%; also: % is scaled to controls: 0 for no effect and ±100 for the full control effect
#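 Secreted IL-1B measured by AlphaLISA bead assay after 16 h compound exposure of THP-1 cells; compounds (final up to 57.5 uM) added 1 h before LPS (250 ng/mL) and ATP (1.25 mM) stimulation; lower signal means less secretion.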
# TGFb SMAD3 inh: inhibitors of TGF-b signaling | Potency, µM (top dose mostly 46.1 µM), inactives show top-dose activity, negative = inhibition, actives largely listed as inhibitors | AID 588855 | 410,000 tested, 1.2% active | HepG2 CAGA-GFP TGF-b/SMAD3 reporter, GFP fluorescence, 18 h; TGF-beta stimulated, 500 pg/mL final; also: potency is read from the fitted curve at half-maximal effect; % is scaled to controls: 0 for no effect and ±100 for the full control effect; nearly all actives have a fitted effect of over 65% in size
#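 HEPG2 CAGA-GFP reporter cells (1000/well, DMEM with 1% FBS) received compounds, then recombinant TGF-beta at 500 pg/mL final for 18 hours at 37 degrees C. Per-cell GFP summed per well was normalised to unstimulated and stimulated DMSO controls before curve fitting.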
# DT40 TDP1 no CPT: qHTS for Inhibitors of human tyrosyl-DNA phosphodiesterase 1 (TDP1): qHTS in cells in absence of CPT. DT40 Tdp1-/- hTDP1 cells, no CPT, ATP luminescence, 48 h. Potency, µM (series often up to 46.2 µM), without a hit: top-dose activity change, negative = growth inhibition, actives largely listed as inhibitors. 420,000 tested, 15% active. AID 686978, 2013; also: potency is read from the fitted curve at half-maximal effect; % is scaled to controls: 0 for no effect and ±100 for the full control effect; nearly all actives have a fitted effect of over 55% in size
#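 A cellular qHTS used chicken DT40 cells lacking endogenous Tdp1 but carrying stably transfected human TDP1. Compounds were applied without camptothecin, and cell growth kinetics were judged by ATP-dependent luminescence after ≥48 hr.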
# TDP1 block: TDP1 (human) enzyme inhibition | Q9NUW8 | recombinant TDP1, AlphaScreen DNA substrate cleavage | Potency, µM (highest dose often 130 µM), inactives show at the highest dose activity change, negative = inhibition, hits mostly inhibitors | 350,000 tested, 0.28% active | AID 485290; also: potency is read from the fitted curve at half-maximal effect; % is scaled to controls: 0 for no effect and ±100 for the full control effect; nearly all actives have a fitted effect of over 40% in size
# Target sequence (Q9NUW8 whole entry, looked up): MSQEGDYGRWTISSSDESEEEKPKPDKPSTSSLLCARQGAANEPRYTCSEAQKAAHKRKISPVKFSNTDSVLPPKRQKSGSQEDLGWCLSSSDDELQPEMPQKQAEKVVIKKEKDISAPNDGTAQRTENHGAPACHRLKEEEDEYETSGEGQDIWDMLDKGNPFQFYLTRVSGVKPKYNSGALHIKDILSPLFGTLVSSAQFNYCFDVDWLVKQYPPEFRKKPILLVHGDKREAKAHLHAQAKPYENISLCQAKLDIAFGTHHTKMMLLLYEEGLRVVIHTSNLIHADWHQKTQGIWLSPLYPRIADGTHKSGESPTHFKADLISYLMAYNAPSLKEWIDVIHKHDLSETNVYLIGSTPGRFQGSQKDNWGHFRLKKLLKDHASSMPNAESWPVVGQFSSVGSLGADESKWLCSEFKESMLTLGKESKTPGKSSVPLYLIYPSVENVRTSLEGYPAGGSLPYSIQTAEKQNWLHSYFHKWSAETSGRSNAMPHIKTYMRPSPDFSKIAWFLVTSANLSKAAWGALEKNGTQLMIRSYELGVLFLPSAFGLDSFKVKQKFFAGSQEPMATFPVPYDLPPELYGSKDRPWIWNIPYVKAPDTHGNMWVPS
#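 Here, a 5' biotin and 3' phosphotyrosine-FITC DNA oligonucleotide reports Tdp1 activity: intact substrate bridges AlphaScreen beads, while cleavage leaves a 3' phosphate and drops signal. All incubations at room temperature.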
# Active calls of the source: *; ? = inconclusive; . = not tested or not shown; [ ] = dose if it differs, or a comment. Sampled rows, rich in hits. Any-hit rate of the full collection: about 19%. Unless noted, calls follow the shape of the dose curve; as a rule, active = well fitted curve in the direction sought with a large enough effect; inconclusive = small, poorly fitted or top-dose-only effect, or another doubt; inactive = no such curve, though single readings can be large; an effect the other way counts as inactive or inconclusive.
SMILES,HepG2 viability,TDP1 cell CPT,IL1B secr inh,TGFb SMAD3 inh,DT40 TDP1 no CPT,TDP1 block
C=CCN(CC=C)Cc1cc(=O)oc2ccc3ccccc3c12,-16.8%,16.4µM*,0.0,?,16.4µM*,.
COc1ccc(CCN(C(=S)Nc2ccccc2)C2CC(=O)N(c3ccccc3)C2=O)cc1 (stereo not given),-37.9%,?,19.2,-10.1%,?,0.0%
O=C(O)/C=C/c1ccc(-c2cccc(C(F)(F)F)c2)o1,-21.8%,-6.6%,-5.0,4.0%,20.4%,-2.7%
Cc1c(Cl)cccc1NC(=O)CCC(=O)N/N=C/c1ccc[nH]1,-5.9%,-4.9%,-21.6,-9.2%,0.8%,3.0%
CC(C)(Oc1ccc(Cl)cc1)C(=O)NCCN1C(=O)S/C(=C/c2cccnc2)C1=O,-20.7%,?,-90.9*,7.8%,?,7.1%
CCOC(=O)C1=NN(c2ccc(C)cc2)C2(S1)SC(C(C)=O)=C(C)N2c1ccccc1 (stereo not given),-17.2%,?,7.6,3.4%,20.6µM*,11.4%
Cc1cccc(NC(=O)C2CCCN(S(=O)(=O)c3cccc4nsnc34)C2)c1 (stereo not given),-44.1%,?,0.0,?,?,7.8%
Cc1cccc(-c2ccc3[nH]c4c(c3c2)CCN2C[C@@H]([C@H](C)OC(=O)Nc3ccccc3C)[C@@H](N(C)C(=O)Nc3ccccc3C)C[C@@H]42)c1,-59.5%,?,-21.1,?,25.9µM*,.
CCN(CC)S(=O)(=O)c1ccc(C(=O)NCCSc2c(-c3ccc(F)cc3)[nH]c3ccccc23)cc1,-14.5%,8.2µM*,.,?,6.51µM*,5.9%
CSC(=S)N/N=C(\C)c1ccc(Br)cc1,-19.2%,?,49.8,-9.6%,2.91µM*,2.4%
CNC(=O)C1(C)CCN1C(=O)c1ccccc1CCc1ccccc1 (stereo not given),1.2%,-25.7%,-16.9,-3.2%,-9.9%,.
COC(=O)c1ccc2nc(-c3ccc(OC)c(OC)c3)c(Cc3ccc(C)cc3)n2c1,-34.1%,?,-5.5,?,20.6µM*,.
COC(=O)C1=COC(C)C2CN3CCc4c([nH]c5cc(OC)c(OC)cc45)C3CC12 (stereo not given),-39.3%,?,-21.8,59.0%,?,.
Cc1ccc(-n2nc3c(=O)n(CCCC(=O)NCCc4ccccc4C)nc(C)c3c2C)cc1,0.9%,?,?,-24.2%,11.6µM*,1.2%
Cc1ccc2onc(CNC(=O)N3CCN(c4cc(Cl)ccc4C)CC3)c2c1,-19.5%,?,.,?,?,-5.1%
COc1cc(OC)c(NC(=O)N2CCSc3ccccc32)cc1Cl,-12.4%,?,.,0.0%,?,6.2%
Cc1ccc(C(=O)c2oc3ccccc3c2NC(=O)COc2ccccc2C)cc1,-97.1%,.,.,12.2%,.,-2.1%
CC(C)(C)c1ccc(OCC(=O)NCC2(N3CCOCC3)CCCCC2)cc1,-58.8%,13µM*,.,?,16.4µM*,3.6%
COc1cc2c(cc1OC)C1C(=O)c3c(O)cc4c(c3OC1CO2)C=CC(C)(C)O4 (stereo not given),.,0.651µM*,.,.,0.411µM*,19.2%[56.1 µM]
CC(=O)c1ccc(N2CCN(C(=O)NCc3noc4ccc(C)cc34)CC2)cc1,-47.1%,?,.,-25.5%,?,-2.6%
CSCC[C@H](NC(=O)COc1ccc(Cl)cc1)c1nc2ccccc2[nH]1,10.5%,-14.4%,0.0,?,?,5.4%
CCCCC/C=C\C\C=C/C=C/C=C/[C@@H](SCC(NC(=O)CCC(N)C(=O)O)C(=O)NCC(=O)O)[C@@H](O)CCCC(=O)O (stereo not given in full),.,.,.,.,.,3.7%
